Hits are enriched below; roughly 13% of the tested compounds scored in any of these assays.
Lamin A splicing: qHTS Assay for Modulators of Lamin A Splicing; HeLa LMNA splicing GFP/RFP minigene ratio, 48 h; Potency, µM (top dose mostly 46.1 µM), without a hit: at the highest dose ratio change, negative = inhibition, actives largely listed as inhibitors; actives 0.01% (n = 200,000); AID 1487, 2009; active = well fitted inhibition curve with a large enough effect in the signal ratio, with a control signal flat, not every such curve was filed as active; inconclusive = small, poorly fitted or top-dose-only effect, or effect the other way, or a change in a side signal; the % refers to the signal ratio; also: potency is read from the fitted curve at half-maximal effect; % is scaled to controls: 0 for no effect and ±100 for the full control effect
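S3 HeLa stable clones carrying a lamin A-EGFP splicing minigene plus DsRed2 were seeded at 600 cells/well in Opti-MEM with 2% FBS, pin-dosed and incubated 48 h at 37°C. Acumen cytometry (488 nm) gave the GFP/RFP total-intensity ratio.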
ALDH1A1 block: qHTS Assay for Inhibitors of Aldehyde Dehydrogenase 1 (ALDH1A1) | Potency, µM (highest dose often 75.3 µM), without a hit: top-dose activity, negative = inhibition, most hits filed as inhibitors | actives 7.3% (n = 220,000) | AID 1030, 2008 | Aldehyde dehydrogenase 1A1 (Homo sapiens), P00352 | Purified ALDH1A1, NADH fluorescence, propionaldehyde substrate; active = well fitted inhibition curve with a large enough effect, not every such curve was filed as active; inconclusive = small, poorly fitted or top-dose-only effect, or another doubt; inactive = no such curve, though single readings can be large or run the other way;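 also: potency is read from the fitted curve at half-maximal effect; plate controls were no enzyme wells and a reference inhibitor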
miR-21 reporter: qHTS Assay for Modulators of miRNAs and/orActivators of miR-21; HeLa miR-21 FLuc reporter, luciferase, 48 h; Potency, µM (series often up to 38.3 µM), without a hit: at the top dose activity change, positive = activation, usual class: activators; 340,000 tested, under 10 active; AID 2288, 2010;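 also: % of control where 0% means no effect; miR-21 action dims this reporter so a rising signal means less miR-21 action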
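Luminescence from a firefly luciferase reporter carrying a miR-21 binding site downstream, stably expressed under a CMV promoter in HeLa cells that make miR-21 endogenously, reports miRNA modulation after 48 h compound exposure up to approximately 40uM final.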
Sfp inh: qHTS Assay for Inhibitors of Bacillus subtilis Sfp phosphopantetheinyl transferase (PPTase); 4'-phosphopantetheinyl transferase ffp (Bacillus subtilis), Q9F4F7; AID 1490, 2009; Biochemical Sfp PPTase activity, qHTS; actives 3.5% (n = 310,000); Potency, µM, without a hit: largest response in the series, negative = inhibition, usual class: inhibitors;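 also: the enzyme is Sfp with the accession as filed and its product quenches rhodamine fluorescence; potency is read from the fitted curve at half-maximal effect; 0% = enzyme reaction without inhibitor and -100% = no enzyme wells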
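After 15 min at room temperature with compound, 15 nM Sfp received 5 uM rhodamine-CoA plus 12.5 uM BHQ-2-ybbR (50 mM Hepes pH 7.6, 10 mM MgCl2). Rate came from the fluorescence difference over 30 min, ex 525/em 598 nm.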
G9a block: qHTS Assay for Inhibitors of Histone Lysine Methyltransferase G9a | Histone-lysine N-methyltransferase EHMT2 (Homo sapiens), Q96KQ7 | G9a H3K9 monomethylation, AlphaScreen, 2 h | Potency, µM (series often up to 102 µM), inactives show at the highest dose activity, negative = inhibition, most hits filed as inhibitors | actives 8.8% (n = 350,000) | AID 504332, 2011; also: potency is read from the fitted curve at half-maximal effect; % is scaled to controls: 0 for no effect and ±100 for the full control effect; nearly all actives have a fitted effect of over 75% in size
Target sequence (Q96KQ7 913-1193 limits assumed): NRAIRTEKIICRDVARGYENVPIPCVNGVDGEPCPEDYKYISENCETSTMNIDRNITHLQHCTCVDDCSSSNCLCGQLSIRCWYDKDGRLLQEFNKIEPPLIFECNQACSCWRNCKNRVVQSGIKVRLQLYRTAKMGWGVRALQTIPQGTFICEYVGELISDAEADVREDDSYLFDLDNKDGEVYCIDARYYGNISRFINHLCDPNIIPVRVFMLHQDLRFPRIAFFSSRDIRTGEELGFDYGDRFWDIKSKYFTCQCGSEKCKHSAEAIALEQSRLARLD
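Methyltransferase reactions run at room temperature for 2 h (20 nM enzyme, 500 nM biotin-H3K9 peptide, 20 uM SAM) after a 15 min compound preincubation; product detected by AlphaScreen beads and anti-H3K9me1 antibody.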
JMJD2E inh: qHTS Assay for Inhibitors of Human Jumonji Domain Containing 2E (JMJD2E); Lysine-specific demethylase 4E (Homo sapiens), B2RXH2; JMJD2E catalytic domain, FDH-coupled NADH fluorescence (FDH is formaldehyde dehydrogenase); Potency, µM (series often up to 57.1 µM), inactives show top-dose activity change, negative = inhibition, actives largely listed as inhibitors; actives 1.6% (n = 230,000); active = well fitted inhibition curve with a large enough effect, not every such curve was filed as active; inconclusive = small, poorly fitted or top-dose-only effect, or another doubt; inactive = no such curve, though single readings can be large or run the other way;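 also: potency is read from the fitted curve at half-maximal effect; 0% = wells with enzyme and -100% = buffer wells without enzyme; nearly all actives have a fitted effect of over 50% in size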
Target sequence (B2RXH2 1-337 limits assumed): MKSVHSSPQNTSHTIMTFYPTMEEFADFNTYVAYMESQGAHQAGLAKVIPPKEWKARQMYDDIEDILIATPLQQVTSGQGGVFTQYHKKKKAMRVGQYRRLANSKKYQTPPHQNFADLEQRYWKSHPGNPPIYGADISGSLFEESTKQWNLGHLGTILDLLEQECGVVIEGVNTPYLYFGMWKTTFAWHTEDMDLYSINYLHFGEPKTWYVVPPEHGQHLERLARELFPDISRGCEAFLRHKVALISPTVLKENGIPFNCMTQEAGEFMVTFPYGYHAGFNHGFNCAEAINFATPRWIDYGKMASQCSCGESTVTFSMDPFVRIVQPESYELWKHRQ
* hit, by the source's call; ! = a repeat was not active; [ ] = remark or other dose. Unless noted, calls follow the shape of the dose curve; as a rule, active = well fitted curve in the direction sought with a large enough effect; inconclusive = small, poorly fitted or top-dose-only effect, or another doubt; inactive = no such curve, though single readings can be large; an effect the other way counts as inactive or inconclusive.

CCN(CC)CCOc1ccccc1OC was read as miR-21 reporter -1%, Sfp inh -10% and G9a block 22µM*!.
For CCN(CC)CCSc1nnc2c3cc(F)ccc3n(CC)c2n1 the results were miR-21 reporter -23% and G9a block -34%[59 µM].
CCOC(=O)C1(CCOc2ccccc2)CCN(Cc2cccc3nonc23)CC1 was read as Lamin A splicing 13%[46 µM], ALDH1A1 block inconclusive, miR-21 reporter 12%, Sfp inh 6%, G9a block 99% and JMJD2E inh 5%.
For O=C(OCC(=O)N1CCc2ccccc21)c1ccncc1 the results were G9a block -8%[59 µM].
Screening Nc1nccc(/C=C/c2ccc(Cl)cc2)n1 returned miR-21 reporter -70%, Sfp inh 11%, G9a block -23% and JMJD2E inh inconclusive.
COc1cccc(CNC(=O)C2CCCN(c3nnc(-n4c(C)ccc4C)s3)C2)c1OC (stereo not given) was read as miR-21 reporter -4% and G9a block 15%[59 µM].
COc1ccccc1C(=O)Nc1cccc(OCc2cc(=O)n3c(C)csc3n2)c1 was read as miR-21 reporter -1% and G9a block inconclusive.
`O=C(O)CCc1ccc(S(=O)(=O)Nc2cc(C(F)(F)F)ccc2N2CCCC2)cc1` gave G9a block 28µM*.
CC1CN(Cc2c(O)ccc3c(=O)c(-c4ccccc4Cl)coc23)CC(C)O1 (stereo not given) was read as miR-21 reporter 0%, Sfp inh 5% and G9a block -1%.
Screening CC(Oc1cccnc1[N+](=O)[O-])C(=O)Nc1ccc(Cl)cn1 (stereo not given) returned G9a block -6%[12.7 µM].
`O=C(Oc1ccccc1)n1c(=S)oc2ccccc21` gave Lamin A splicing -3%, ALDH1A1 block inconclusive, miR-21 reporter -1%, Sfp inh -7%, G9a block 3.5µM* and JMJD2E inh -17%.
For COc1cccc(Nc2nc(N)c([N+](=O)[O-])c(NCc3ccccc3)n2)c1 the results were miR-21 reporter 5%, Sfp inh -7%, G9a block 45µM* and JMJD2E inh -1%.
Cc1cc(C)c(C)c(OCC(O)CN2CCN(c3ccccn3)CC2)c1 (stereo not given) was read as miR-21 reporter 1%, Sfp inh 0% and G9a block 79µM*.
`O=C(NC(=S)Nc1ccc(Br)cn1)c1cncc(Br)c1` gave Lamin A splicing 9%, ALDH1A1 block -2%, miR-21 reporter -6%, Sfp inh -1%, G9a block 26% and JMJD2E inh 0%.
`COc1cccc(NC=C2C(=O)OC(C)(C)OC2=O)c1` gave Lamin A splicing 14%, ALDH1A1 block 10µM*, miR-21 reporter -10%, Sfp inh 10%, G9a block 22% and JMJD2E inh -10%.
`CCN(CC)c1ccc(NC(=O)c2cnn(CC)c2)cc1` gave Lamin A splicing inconclusive, ALDH1A1 block 2%, miR-21 reporter -44%, Sfp inh -9%, G9a block 16µM* and JMJD2E inh 11%.
Screening CC(C)C(=O)N1CCN(c2ccc([N+](=O)[O-])c(NC(C)c3ccccc3)c2)CC1 (stereo not given) returned Lamin A splicing -6%, ALDH1A1 block 22µM*, miR-21 reporter -8%, Sfp inh -11%, G9a block inconclusive and JMJD2E inh -1%.
Oc1ccc(-c2nc3ccc(Cl)cn3c2Nc2ccc(Cl)cc2)cc1 was read as miR-21 reporter 22% and G9a block 9%[59 µM].
Screening Cc1cccc(SC2CCN(C(=O)C3CCC(=O)N(C4CC4)C3)CC2)c1 (stereo not given) returned miR-21 reporter 2%, Sfp inh 13% and G9a block -1%.
Screening CCc1nnc(NS(=O)(=O)c2ccc(NC(=S)NC(=O)/C=C/c3ccc(OC)cc3)cc2)s1 returned Lamin A splicing inconclusive, ALDH1A1 block 2.5µM*, miR-21 reporter -8%, Sfp inh 79µM*, G9a block 50µM* and JMJD2E inh -8%.
Cc1sc2ncnc(Nc3ccc(N4CCOCC4)cc3)c2c1-c1ccccc1 was read as Lamin A splicing -9%, ALDH1A1 block inconclusive, miR-21 reporter -10%, Sfp inh inconclusive, G9a block 28µM* and JMJD2E inh -5%.
`O=C1CCCC2=C1C(c1ccc3c(c1)OCO3)c1c([nH]n(-c3ccccc3)c1=O)N2` (stereo not given) gave Lamin A splicing -1%, ALDH1A1 block inconclusive, miR-21 reporter -10%, Sfp inh 4%, G9a block 40µM* and JMJD2E inh 3%.
`CCOc1ccccc1C(=O)N(Cc1cc(OC)c(OC)c(OC)c1)c1ccccn1` gave Lamin A splicing 9%[46 µM], miR-21 reporter 8% and G9a block 0%[59 µM].
For Cc1cc2oc(=O)cc(CN3CCCCC3C)c2cc1C (stereo not given) the results were miR-21 reporter -11%, Sfp inh -5% and G9a block 50µM*.
CSc1nc(SCCO)c2sc3nc(-c4ccco4)c4c(c3c2n1)CC(C)(C)OC4 was read as Lamin A splicing inconclusive, ALDH1A1 block inconclusive, miR-21 reporter -2%, Sfp inh 20µM*, G9a block inconclusive and JMJD2E inh inconclusive.
`COc1c(Cl)cc(-c2noc(C)c2C(=O)NCc2ccccc2)cc1Cl` gave Lamin A splicing 12%, ALDH1A1 block inconclusive, miR-21 reporter -5%, Sfp inh -2%, G9a block 11% and JMJD2E inh 0%.
For CCOC(=O)c1cc2c(=O)n3ccccc3nc2n(Cc2ccco2)c1=NC(=O)c1cccnc1 the results were Lamin A splicing inconclusive, ALDH1A1 block 3%, miR-21 reporter -2%, Sfp inh 35µM*, G9a block 56µM* and JMJD2E inh -19%.

Assay outcomes: PubChem BioAssay, National Center for Advancing Translational Sciences (NCATS)
